From the supplement of paper PMC9177965
“And” between values parts separate entries of the source, which are not always exact repeats. Identical values can stand only once.

How the values were obtained:
[1] = tested on: HT29 RNF43 G659fs (RNF43 659mut, CRISPR-edited); experiment: cell viability activity relative to DMSO (negative = inhibition); higher = more viable cells (less growth inhibition); conditions: 5 µM; 96 h
Procedure: (§1)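 Broad Repurposing Library primary screen at a single dose of 5 uM. HT29 sg-Ctrl and HT29 RNF43 G659fs CRISPR-edited isogenic cells were seeded at 2500 cells/well in 384-well plates in duplicate and treated for 96 h. Viability was read by CellTiter-Glo and reported as % activity relative to DMSO, with MG132 as the positive control (negative = growth inhibition).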

[2] = tested on: HT29 sg-Ctrl (RNF43 wildtype); experiment: as above; conditions: 5 µM; 96 h
Procedure: as §1

| Compound | cell viability activity [1] | cell viability activity [2] |
| --- | --- | --- |
| CCCCCCCCCCCCCCCC[N+](C)(C)CCN(Cc1ccc(OC)cc1)c1ncccn1 | -95.1% | -94.5% |
| Cc1cccc(/C=N/Nc2cc(N3CCOCC3)nc(OCCc3ccccn3)n2)c1 | -66% | -62.4% |
| COc1cc(OC)c(/C=C/S(=O)(=O)Cc2ccc(OC)c(NCC(=O)O)c2)c(OC)c1 | -58.2% | -54.8% |
| CN[C@@H]1C[C@H]2O[C@@](C)([C@@H]1OC)n1c3ccccc3c3c4c(c5c6ccccc6n2c5c31)C(=O)N[C@H]4O | -88.9% | -91.7% |
| N#Cc1ccncn1 | -26.7% | -18.3% |
| O=C(/C=C\n1cnc(-c2cc(C(F)(F)F)cc(C(F)(F)F)c2)n1)NNc1cnccn1 | -73.9% | -69.8% |
| Clc1ccc(CSC(Cn2ccnc2)c2ccc(Cl)cc2Cl)cc1 (stereo not given) | -38.7% | -29% |
| Oc1c(Cl)cc(Cl)c(Cl)c1Cc1c(O)c(Cl)cc(Cl)c1Cl | -49% | -40.9% |
| Cc1cc(Nc2cc(N3CCN(C)CC3)nc(/C=C/c3ccccc3)n2)n[nH]1 | -74.6% | -75.7% |
| CC(C)(C)c1cnc(CSc2cnc(NC(=O)C3CCNCC3)s2)o1 | -81.8% | -81.8% |
| COc1cc([C@@H]2c3cc4c(cc3[C@@H](O[C@@H]3O[C@@H]5CO[C@@H](c6cccs6)O[C@H]5[C@H](O)[C@H]3O)[C@H]3COC(=O)[C@H]23)OCO4)cc(OC)c1O | -84.4% and -59.9% | -90.9% and -80.9% |
| COc1cccc2c1C(=O)c1c(O)c3c(c(O)c1C2=O)C[C@@](O)(C(=O)CO)C[C@@H]3O[C@H]1C[C@H](N)[C@@H](O)[C@H](C)O1 | -93.5% | -76.5% |
| Cc1nnc(C[C@@H]2C=C(c3ccc(Cl)cc3)c3ccccc3-n3c(C)nnc32)o1 | -63.5% | -64.7% |
| C=CCCCCCCCCC(=O)O | -66.5% | -72% |
| COc1cc(OC)cc(N(CCNC(C)C)c2ccc3ncc(-c4cnn(C)c4)nc3c2)c1 | -70.3% | -64.7% |
| CC(C)(C)c1ccc(S(=O)(=O)/C=C/C#N)cc1 | -80.4% | -95.4% |
| COC(=O)C[C@](O)(CCCC(C)(C)O)C(=O)O[C@@H]1C(OC)=C[C@]23CCCN2CCc2cc4c(cc2[C@H]13)OCO4 | -92.7% | -86.7% |
| O=C(O)C[C@H](O)C[C@H](O)/C=C/c1c(C2CC2)nc2ccccc2c1-c1ccc(F)cc1 | -25.1% | -8.8% |

| Compound | cell viability activity [1] | cell viability activity [2] |
| --- | --- | --- |
| C[C@@H](Oc1cc(-c2cnn(C3CCNCC3)c2)cnc1N)c1c(Cl)ccc(F)c1Cl | -97.1% | -95.4% |
| C#Cc1cccc(Nc2ncnc3cc(OC)c(OCCCCCCC(=O)NO)cc23)c1 | -90.3% | -71% |
| C/C(=C\c1csc(C)n1)[C@@H]1C[C@@H]2O[C@]2(C)CCC[C@H](C)[C@H](O)[C@@H](C)C(=O)C(C)(C)[C@@H](O)CC(=O)N1 | -42.8% | -38.1% |
| CCN1CCC[C@H]1CNC(=O)c1c(OC)ccc(Br)c1OC | -49.5% | -38.6% |
| CN[C@H](C(=O)N[C@H](C(=O)N(C)[C@H](/C=C(\C)C(=O)O)C(C)C)C(C)(C)C)C(C)(C)c1ccccc1 | -56.6% | -33.2% |
| Cc1cc(-c2cc(O)ccc2Cl)cc2nnc(Nc3ccc(OCCN4CCCC4)cc3)nc12 | -41.1% | -76.9% |
| O=C(CCCCCN1C(=O)c2cccc3cccc(c23)C1=O)NO | -79.1% | -71.7% |
| CC[C@H](CO)Nc1nc(NCc2ccc(-c3ccccn3)cc2)c2ncn(C(C)C)c2n1 | -92% | -92.1% |
| c1ccc2c(CCNc3ccc(Nc4ccncc4)cc3)c[nH]c2c1 | -93.4% | -90.3% |
| COC[C@H](C)NC1CCC(Nc2cc(-c3cccc(NCC4(C#N)CCOCC4)n3)c(Cl)cn2)CC1 (stereo not given in full) | -67.4% | -89.4% |
| CN1c2ccccc2C(=O)N2CCc3c([nH]c4ccccc34)[C@@H]21 | -24.8% | -3.62% |
| CS(=O)(=O)N1CCN(Cc2cc3nc(-c4cccc5[nH]ncc45)nc(N4CCOCC4)c3s2)CC1 | -62.8% | -51.8% |
| c1cc(Nc2cc(C3CC3)[nH]n2)nc(Nc2ccc3nc[nH]c3c2)n1 | -29.4% | -65.9% |
| CSc1ccccc1Nc1nc(N2CCNCC2)nc2c(NCC3CC3)ncnc12 | -95.8% | -94.6% |
| N#Cc1ccc(COC[C@H]2O[C@@H](n3c(NCc4ccc(Cl)c(Cl)c4)nc4c(N)ncnc43)[C@H](O)[C@@H]2O)cc1 | -24.9% | -31.3% |
| CCCOc1ccc2[nH]c(NC(=O)OC)nc2c1 | -69.6% | -55.8% |
| COc1cccc2cc(-c3nc([C@H]4CC[C@H](C(=O)O)CC4)n4ncnc(N)c34)[nH]c12 | -50.5% | -27.5% |
